Our source for the Potency values is PubChem BioAssay (NCATS).

Inconclusive results are not listed. Entries that show only a call come without a potency. Calls of active or inactive are those of the source. Calls come from the whole dose curve; as a rule, active = well fitted cell-killing curve with a large enough effect; inconclusive = small, poorly fitted or top-dose-only effect, or effect the other way; inactive = no such curve, though single readings can be large or run the other way.
Potency is the fitted concentration of half-maximal effect.

The first assay in a line: Quantitative High-Throughput drug screen in 47 multiple myeloma cell lines against the NCATS MIPE library collection: LP1_DSMZ cell viability assay (AID 1918982). Note: nearly all actives have a fitted effect of over 35% in size. Conditions: LP1 myeloma viability, CellTiter-Glo ATP luminescence, 48 h; series mostly up to 45.8 µM. In outline: (§1)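 Myeloma cells (500/well) treated with MIPE 4.0 compounds for 48 h at 37 °C, 5% CO2. Viability read as ATP via CellTiter-Glo luminescence after 5 min at RT; DMSO-only wells = 100%, media-only = 0% viability.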
Consider `COc1cc(OC)c(C(=O)CCCN2CCCC2)c(OC)c1`, for which the Potency result was “inactive”.

In the case of `CCN(CCO)CCCC(C)Nc1ccnc2cc(Cl)ccc12` (stereo not given), the Potency entry is “inactive”.

As to `CN(C)C(=O)COC(=O)Cc1ccc(OC(=O)c2ccc(N=C(N)N)cc2)cc1`, the Potency result was “inactive”.

With `C[C@@H](N)C1CCC(C(=O)Nc2ccncc2)CC1` (stereo not given in full), the Potency entry is “inactive”.

In the case of `Cc1ccc(C)c(OCCCC(C)(C)C(=O)O)c1`, the Potency result is “inactive”.

On to `O=C1c2c(O)cc(O)cc2OC(c2ccc(O)c(O)c2)C1O` (stereo not given), for which the Potency entry was “inactive”.

`CCOc1cc(CC(=O)N[C@@H](CC(C)C)c2ccccc2N2CCCCC2)ccc1C(=O)O`: the Potency entry is “inactive”.

For `COc1ccc2cc([C@H](C)C(=O)O)ccc2c1`, the Potency result was “inactive”.

For the compound `CC(C)C[C@H](NC(=O)[C@H](Cc1ccccc1)NC(=O)c1cnccn1)B(O)O`, the Potency was 0.0118 µM (active).

`CN1CCC(=C2c3ccccc3CCc3sccc32)CC1`: the Potency entry was “inactive”.

A further assay is described as follows: Quantitative High-Throughput drug screen in 47 multiple myeloma cell lines against the NCATS MIPE library collection: KMS28PE_JCRB cell viability assay (AID 1918983). Note: nearly all actives have a fitted effect of over 35% in size. Conditions: KMS28PE multiple myeloma viability, CellTiter-Glo ATP, 48 h; series mostly up to 45.8 µM. The procedure, abridged: as §1
In general terms: ATP-based viability assays read luminescence as a measure of living cells.
Take `CC(C)[C@H](N)C(=O)OCCOCn1cnc2c(=O)[nH]c(N)nc21`: the Potency was 14.8 µM (active).

Take `C=CCc1cc(OC)c(O)c(C(=O)NCCO)c1`: the Potency entry was “inactive”.

On to `CC1=C(C)C(=O)C(C(CCCCCC(=O)O)c2ccccc2)=C(C)C1=O` (stereo not given), for which the Potency entry was “inactive”.

For `Nc1cc(C(Cl)=C(Cl)Cl)c(S(N)(=O)=O)cc1S(N)(=O)=O`, the Potency entry is “inactive”.

On to `CC(=O)O[C@H]1C(=O)[C@@]2(C)C([C@H](OC(=O)c3ccccc3)[C@]3(O)C[C@H](OC(=O)[C@H](O)[C@@H](NC(=O)c4ccccc4)c4ccccc4)C(C)=C1C3(C)C)[C@]1(OC(C)=O)CO[C@@H]1C[C@@H]2O` (stereo not given in full), for which the Potency result is “inactive”.

For the compound `CCN(CCO)CCCC(C)Nc1ccnc2cc(Cl)ccc12` (stereo not given), the Potency result is “inactive”.

On to `CCc1nc(N)nc(N)c1-c1ccc(Cl)cc1`, for which the Potency entry was “inactive”.

In the case of `COc1cc2nc(N3CCN(C(=O)C4CCCO4)CC3)nc(N)c2cc1OC` (stereo not given), the Potency result was “inactive”.

Regarding `CN(C)C(=O)COC(=O)Cc1ccc(OC(=O)c2ccc(N=C(N)N)cc2)cc1`, the Potency result is “inactive”.

As to `Cc1ccc(C)c(OCCCC(C)(C)C(=O)O)c1`, the Potency result is “inactive”.

For `Cc1cccc(-c2[nH]ncc2-c2ccc3ncccc3n2)n1`, the Potency result is “inactive”.

`COc1cc(Nc2c(C#N)cnc3cc(OCCCN4CCN(C)CC4)c(OC)cc23)c(Cl)cc1Cl`: the Potency is 18.7 µM (active).

Consider `CCN(CC)C(=S)SSC(=S)N(CC)CC`, for which the Potency was 0.0118 µM (active).

For the compound `CCN(CC)CCOc1ccc(Cc2ccccc2)cc1`, the Potency was 20.9 µM (active).

Turning to `CCOc1cc(CC(=O)N[C@@H](CC(C)C)c2ccccc2N2CCCCC2)ccc1C(=O)O`, the Potency entry is “inactive”.

For `COc1cc(C(C)=O)ccc1OCCCN1CCC(c2noc3cc(F)ccc23)CC1`, the Potency result is “inactive”.

Consider `Cc1cccc(C)c1OCC(=O)N[C@@H](Cc1ccccc1)[C@@H](O)C[C@H](Cc1ccccc1)NC(=O)[C@H](C(C)C)N1CCCNC1=O`, for which the Potency was 20.9 µM (active).

With `CC(=O)N1CCN(c2ccc(OC[C@H]3CO[C@](Cn4ccnc4)(c4ccc(Cl)cc4Cl)O3)cc2)CC1`, the Potency was 6.62 µM (active).

On to `CCCOc1ccc2nc(NC(=O)OC)[nH]c2c1`, for which the Potency is 0.0066 µM (active).

For the compound `CC(=O)NC[C@H]1CN(c2ccc(N3CCOCC3)c(F)c2)C(=O)O1`, the Potency entry was “inactive”.

On to `CS(=O)(=O)OCCCCOS(C)(=O)=O`, for which the Potency was 13.2 µM (active).

As for `CN(c1nccc(=O)[nH]1)C1CCN(c2nc3ccccc3n2Cc2ccc(F)cc2)CC1`, the Potency entry is “inactive”.

On to `CC(C)C[C@H](NC(=O)[C@H](Cc1ccccc1)NC(=O)c1cnccn1)B(O)O`, for which the Potency is 0.0093 µM (active).

For the compound `CCCCC(CC)COC(=O)C(C#N)=C(c1ccccc1)c1ccccc1` (stereo not given), the Potency entry was “inactive”.

`CN1CCC(=C2c3ccccc3CCc3sccc32)CC1`: the Potency result is “inactive”.

Take `O=C(NCCO[N+](=O)[O-])c1cccnc1`: the Potency entry is “inactive”.

For the compound `Cc1ccc(NC(=O)c2ccc(CN3CCN(C)CC3)cc2)cc1Nc1nccc(-c2cccnc2)n1`, the Potency entry was “inactive”.

With `N[C@@H](Cc1cc(I)c(Oc2cc(I)c(O)c(I)c2)c(I)c1)C(=O)O`, the Potency result was “inactive”.

`O=C(O)c1cc(=O)c2c(OCC(O)COc3cccc4oc(C(=O)O)cc(=O)c34)cccc2o1`: the Potency result was “inactive”.

A short description of a further assay: Quantitative High-Throughput drug screen in 47 multiple myeloma cell lines against the NCATS MIPE library collection: L363_DSMZ cell viability assay (AID 1918984). Note: nearly all actives have a fitted effect of over 40% in size. Conditions: L363 myeloma viability, CellTiter-Glo ATP luminescence, 48 h; series mostly up to 45.8 µM. The procedure, abridged:
as §1
For `CCN(CCO)CCCC(C)Nc1ccnc2cc(Cl)ccc12` (stereo not given), the Potency entry was “inactive”.

As for `OC(CN1CCN(c2cccc(Cl)c2)CC1)C(c1ccccc1)c1ccccc1` (stereo not given), the Potency entry was “inactive”.

As for `COc1cc2nc(N3CCN(C(=O)C4CCCO4)CC3)nc(N)c2cc1OC` (stereo not given), the Potency is 1.48 µM (active).

For `CN(C)C(=O)COC(=O)Cc1ccc(OC(=O)c2ccc(N=C(N)N)cc2)cc1`, the Potency was 5.26 µM (active).

`Cc1cccc(-c2[nH]ncc2-c2ccc3ncccc3n2)n1`: the Potency entry was “inactive”.

For `COc1cc(Nc2c(C#N)cnc3cc(OCCCN4CCN(C)CC4)c(OC)cc23)c(Cl)cc1Cl`, the Potency was 1.66 µM (active).

As for `CCN(CC)C(=S)SSC(=S)N(CC)CC`, the Potency entry was “inactive”.

For the compound `CC(=O)N1CCN(c2ccc(OC[C@H]3CO[C@](Cn4ccnc4)(c4ccc(Cl)cc4Cl)O3)cc2)CC1`, the Potency entry is “inactive”.

For the compound `CN(c1nccc(=O)[nH]1)C1CCN(c2nc3ccccc3n2Cc2ccc(F)cc2)CC1`, the Potency entry is “inactive”.

Turning to `N[C@@H](Cc1cc(I)c(Oc2cc(I)c(O)c(I)c2)c(I)c1)C(=O)O`, the Potency entry is “inactive”.

Turning to `CN(C)C(=O)[C@H](O)[C@H](Cc1ccccc1)NC(=O)c1cc2cc(Cl)ccc2[nH]1`, the Potency was 2.64 µM (active).
